An excerpt weighted towards active compounds, which were near 0.71% of everything screened.
iPSC survival up = enhancers of human iPSC single-cell survival; hiPSC single-cell survival, ATPlite luminescence; 100% = ROCK inhibitor wells, 0% = DMSO; survival enhancement, % at 20 µM; hit rate 0.044% among 360,000; AID 602274; in the data active = survival enhancement above about 18%;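 note: cells exposed to compounds for 16 hours before the ATP read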
beta cell repl = inducers of beta-cell replication in MIN6 cells; MIN6 cells proliferation, ATPlite luminescence, 48 h; cells starved in 0.2% serum; 100% = growth in 10% serum; proliferation, % at 10 µM; hit rate 0.29% among 330,000; AID 2380;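 active = compounds whose signal lies at least 3.5 SD above the mean of all wells on their plate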;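 note: 0% = DMSO-treated cells in low-serum medium and 100% = 10% serum control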
TAG inh = triacylglycerol accumulation inhibition | H9c2 cells, Nile Red lipid (TAG) fluorescence; cells loaded with 200 µM oleic acid | inhibition, % at 12.5 µM | hit rate 0.66% among 230,000;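 active = pattern-corrected inhibition of lipid staining of at least 50% with the nuclear-stain viability signal not falling by more than 50%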;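 note: 0% = DMSO wells and 100% = triacsin C control wells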
* hit, by the source's call; · = not tested or not shown.

SMILES	iPSC survival up	beta cell repl	TAG inh
COc1cccc(CN(C)C(=O)c2ccc(Cl)c(S(=O)(=O)N3CCCCCC3)c2)c1OC	-3	·	-1
COc1ccc(CCNc2c3ccccc3nc3ccccc23)cc1OC	0	1	55*
CCCCCCCCCCCCCCCC[N+](C)(C)Cc1ccc(F)cc1	-2	·	109*
CC(OC(=O)c1ccc(S(C)(=O)=O)c([N+](=O)[O-])c1)C(=O)NC1C2CC3CC(C2)CC1C3 (stereo unspecified)	24*	·	65*
C=COC(=O)NC1CCc2cc(OC)c(OC)c(OC)c2-c2ccc(SC)c(=O)cc21 (stereo unspecified)	1	·	22
CCC(OC(=O)c1ccc(S(C)(=O)=O)c([N+](=O)[O-])c1)C(=O)NC1C2CC3CC(C2)CC1C3 (stereo unspecified)	30*	·	74
COc1ccc(NS(=O)(=O)c2cc([N+](=O)[O-])ccc2N/N=C/c2c(C)[nH]c3ccccc23)cc1	-3	·	-47
Cc1ccc(-c2nn(-c3ccccc3)cc2/C=N/NC(=O)c2ccncc2)o1	0	-3	12
CSCCC(NC(=O)c1ccco1)C(=O)NCCc1ccc(Cl)cc1 (stereo unspecified)	-1	-1	12
CCCCNc1c(-c2ccc(OC)c(SC3CCCCC3)c2)nc2ccc(C)cn12	-2	-6	-2
CCCNC(=O)c1cc(C2CCCCN2S(=O)(=O)Cc2cccc(C(F)(F)F)c2)on1 (stereo unspecified)	2	·	-1
COc1ccc(-n2c(C)cc(C(=O)CCl)c2C)cc1	-1	-7	64*
CCc1nc2ccc(C(=O)NC(C)(C)C)cn2c1N(CC)Cc1cccc(Br)c1	-1	·	1
COc1ccccc1-c1cc(C(F)(F)F)nc(S(=O)(=O)CCCC(=O)N2CCCCC2C)n1 (stereo unspecified)	-6	-3	67*
CCc1ccc2c(c1)cc(CN(Cc1ccco1)C(C)=O)c1nnnn12	-1	11*	16
Cc1c(C(=O)OCC2CCCO2)[nH]c2c1C(=O)CC(c1ccco1)C2 (stereo unspecified)	2	3	56*
CCN(CC)S(=O)(=O)c1ccc2c(c1)C(=NO)c1cc(S(=O)(=O)N(CC)CC)ccc1-2	-5	-6	53*
Cc1cccc(OCc2n(CC(=O)OC3CC(C)CCC3C(C)C)c3ccccc3[n+]2C)c1 (stereo unspecified)	-5	-5	98*
C=CCc1c(C)nc(-c2ccccc2)nc1N/N=C/c1ccccc1	-1	-2	4
CCCCn1nnnc1C(c1ccccc1)N1CCN(c2cc(C)ccc2C)CC1 (stereo unspecified)	0	·	·
OC1C2COC(O2)C2OC(c3ccccc3)OC12 (stereo unspecified)	-1	·	·
COc1ccc(/C=N/NC(=O)COc2ccccc2-c2ccccc2)cc1	-1	-3	59*
COc1c(Cl)cnn(-c2ccc(C)cc2)c1=O	27*	-4	·
FC(F)(F)C1=NNC(c2ccc3ccccc3c2)=NN1	-1	·	1
O=C1NC[C@@H](CCCCN2C[C@H](Cc3ccc(O)cc3)N(CCc3ccccc3)C(=O)C2=O)N(CC2CCCCC2)C1=O	1	·	·
SMILES	iPSC survival up	beta cell repl	TAG inh
Fc1ccc(Nc2nc(N3CCOCC3)nc(N3CCOCC3)n2)cc1	0	4	·
O=C(Nc1ccc(Cl)cc1)C1Cc2c(-c3cccc(F)c3)ccnc2O1 (stereo unspecified)	1	·	-46
CC1(C)O[C@@H]2C[C@H]3[C@@H]4CCC5=CC(=O)C=C[C@]5(C)[C@@]4(F)[C@@H](O)C[C@]3(C)[C@]2(C(=O)CO)O1	7	-2	36
COc1ccc(OC)c(CN2C(=O)c3ccccc3C2c2nnnn2C(C)C)c1 (stereo unspecified)	-1	·	·
O=C(Nc1nnc([C@H]2C[C@H](O)[C@@H](CO)O2)s1)Nc1ccccc1Oc1ccccc1	-3	·	9
O=[N+]([O-])c1ccc(N/N=C\c2cccn2-c2ccccc2)nc1	-2	-5	56*
Cc1ccc(-c2cc(C(=O)Nc3cc(C)on3)c3ccccc3n2)cc1	-2	1	11
O=C(OC(c1ccccc1)c1nccc2ccccc12)c1ccccc1 (stereo unspecified)	0	·	-58
COc1ccccc1C1=NOC(COc2ccc3c(C)cc(=O)oc3c2)C1 (stereo unspecified)	0	-4	59*
O=C1C=CC(=O)c2c(O)c(N3CCN(CCO)CC3)c(Cl)c(O)c21	2	·	100*
CC(=O)c1ccc(-c2ccc(C(=O)NCC(c3ccc(F)cc3)N3CCOCC3)o2)cc1 (stereo unspecified)	0	-3	-26
CC(=O)Nc1ccc(-c2ccnc3c2CC(C)(C(=O)Nc2ccc(Cl)c(C(F)(F)F)c2)O3)cc1 (stereo unspecified)	-2	·	13
CN(C)c1ccc(-c2ccnc3c2CC(C)(C(=O)NCc2ccc(F)c(F)c2)O3)cc1 (stereo unspecified)	-1	·	-27
CN(C)CCNc1ccc2ncn3c4ccc(O)cc4c(=O)c1c23	-1	·	75*
CC1(C)CN(Cc2ccccc2)C(=O)[C@H]1CC(=O)Nc1ccc(Br)cc1	1	·	0
Cn1c(=O)c2c(ncn2CC(=O)OCC(=O)c2ccc(Br)cc2)n(C)c1=O	-3	·	1
Cc1ccc(NC(=O)c2nc[nH]c2C(=O)NCCCNC(=O)c2[nH]cnc2C(=O)Nc2ccc(C)cc2)cc1	0	-6	47
Cc1nc(CN(C)c2ncnc3ccc(-c4ccc5c(c4)OCO5)cc23)cs1	-1	·	10
C=CCOC(=O)Nc1ccc(Cl)cc1NC(=O)OCC=C	-2	-1	-5
CCOC(=O)C1(C)CCCN1C(=O)c1sccc1C (stereo unspecified)	4	·	8
Cc1cccc(C)c1-n1nnnc1C(c1cc2ccccc2o1)N1CCN(C/C=C/c2ccccc2)CC1 (stereo unspecified)	-1	·	·
CCCCOc1ccc(C2OC34CCCCC3C(C#N)(C#N)C2(C#N)C(=N)O4)cc1 (stereo unspecified)	0	9.8*	-7
CCCCCCN1C[C@H](n2cc(-c3ccc(F)cc3)nn2)[C@@H](O)C[C@@H]1c1ccc(Cl)cc1	1	·	119
CCCCN1C(=O)C(CC(=O)NC2CCCCC2)CC(C(=O)N(C)C)=C1C (stereo unspecified)	3	·	10
CC(=O)c1ccc(N=Cc2c(O)n(-c3cc(Cl)ccc3N3CCOCC3)c(=O)c3ccccc23)cc1	1	-2	52*
SMILES	iPSC survival up	beta cell repl	TAG inh
Cc1ccc(F)c(S(=O)(=O)NC(=O)C2(C)CCN2C(=O)Cc2ccccc2)c1 (stereo unspecified)	1	·	2
COc1ccccc1-c1cnc2c(c1)C(=O)N([C@@H](C)CO)C[C@@H](C)[C@H](CN(C)C(=O)c1cccnc1)O2	2	·	-1
C=C[C@@]1(C)CC(=O)[C@]2(O)[C@@]3(C)[C@@H](O)CCC(C)(C)[C@@H]3[C@H](OC(C)=O)[C@H](O)[C@@]2(C)O1	-1	6	·
Cc1c(C(=O)N2CCC(C)(C(=O)NS(=O)(=O)C3CC3)C2)oc2ccccc12 (stereo unspecified)	0	·	-17
O=C(NCc1cccs1)C1CCN(S(=O)(=O)c2cccs2)CC1	-2	-2	·
CCc1nc2c(OCCOc3ccc(F)cc3)cccn2c1N(C=O)Cc1ccccc1	0	·	-25
NS(=O)(=O)c1ccc(NCCCn2ccnc2)c([N+](=O)[O-])c1	0	3	·
O=C(Cc1ccc(Br)cc1)Nc1ccc2[nH]ncc2c1	25*	-3	-10
CN1C(=O)/C(=C/c2ccc(C(=O)Nc3ccc(O)cc3C(=O)O)cc2)SC1=S	1	-4	·
COc1cc(C(=O)N2CCN(c3cccc(C)c3C)CC2)cc(OC)c1OC	-2	-5	56*
C[C@H]1CCCCO[C@@H](CN(C)C(=O)NC2CCCCC2)[C@@H](C)CN([C@@H](C)CO)C(=O)c2cc(NC(=O)Cc3ccccc3)ccc2O1	-3	·	-1
Cc1ccc(S(=O)(=O)N2C[C@H]3C(=O)C[C@@H](c4ccc(Cl)cc4)N(S(=O)(=O)c4ccccc4C)[C@H]3C[C@H]2c2ccc(Cl)cc2)cc1	-2	·	24
Cc1ccc(Nc2nc(N)nc(-c3oc4ccccc4c3C)n2)cc1	0	-5	58*
COCCNC(=O)c1ccc(-c2cn[nH]c2)c2ccoc12	31*	·	20

Bioassay records deposited in PubChem by Sanford-Burnham Center for Chemical Genomics.
